# Laboratory results as given in PubChem BioAssay AID540359 (Broad Institute, 2011).
# Measured potencies and affinities stand elsewhere. Calls of active or inactive are those of the source. The rule behind the calls is not given here.
# Target: UDP-galactopyranose mutase (Mycobacterium tuberculosis (strain ATCC 25618 / H37Rv)) (UniProt P9WIQ1)
# Test: Mycobacterium tuberculosis UGM enzyme inhibition, dose response confirmation, purified biochemical assay (AID 540359)
# Details: plate reader activity; series mostly up to 50 µM
# UDP-galactopyranose mutase (Mycobacterium tuberculosis (strain ATCC 25618 / H37Rv)), sequence (P9WIQ1 whole entry, looked up): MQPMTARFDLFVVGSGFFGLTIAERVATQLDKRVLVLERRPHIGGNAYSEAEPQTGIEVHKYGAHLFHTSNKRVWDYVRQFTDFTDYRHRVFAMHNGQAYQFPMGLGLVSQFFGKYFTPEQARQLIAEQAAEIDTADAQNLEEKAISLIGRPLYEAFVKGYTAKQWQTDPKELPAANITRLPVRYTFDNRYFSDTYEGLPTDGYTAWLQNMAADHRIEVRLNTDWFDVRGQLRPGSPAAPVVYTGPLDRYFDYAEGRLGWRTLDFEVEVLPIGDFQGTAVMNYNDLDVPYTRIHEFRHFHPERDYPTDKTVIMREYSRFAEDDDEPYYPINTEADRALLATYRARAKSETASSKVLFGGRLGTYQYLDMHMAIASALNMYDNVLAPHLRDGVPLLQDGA
row,Compound,outcome
1,COc1ccc(/C=C/C(=O)OCC(=O)NC2CCCCCC2)cc1OC,inactive
2,CCCC(=O)Nc1ccc(Cc2ccc(NC(=O)CCC)c(C(=O)O)c2)cc1C(=O)O,inactive
3,COc1ccc(-n2c(O)c(/C=C3\C=Nc4ccc(Br)cc43)c(=O)[nH]c2=O)cc1,inactive
4,CCN(CC)S(=O)(=O)c1ccc2c(c1)c(=O)c(C(=O)NCc1ccco1)cn2C,inactive
5,COc1cccc2c(=O)cn[nH]c12,inactive
6,CCOc1cc(/C=C2\CCCc3c2nc2ccccc2c3C(=O)O)ccc1OC,inactive
7,CCC1=NN2C(=N)/C(=C\c3cccn3-c3ccc(OC)cc3)C(=O)N=C2S1,inactive
8,COc1ccccc1N1CCN(C2CCCN(C(=O)CCC(=O)N(C)C)C2)CC1 (stereo not drawn),inactive
9,CC(C)OC(=O)CC(=O)c1sc2nc3c(cc2c1N)CN(C)CC3,inactive
10,CCOC(=O)C1CCCN(C(=O)C2c3ccccc3Oc3ccccc32)C1 (stereo not drawn),inactive
11,O=C(COC(=O)COc1cccc(Br)c1)NCc1ccc2c(c1)OCO2,inactive
12,CCOc1ccc(C(C(=O)NC2CCCC2)N(C(=O)CNC(=O)c2ccco2)c2cccnc2)cc1 (stereo not drawn),inactive
13,O=S(=O)(Nc1cccnc1Cl)c1ccc(F)cc1,inactive
14,Cc1nn(-c2ccccc2)c(Cl)c1C(=O)NCC1CCCO1 (stereo not drawn),inactive
15,CCOC(=O)CNc1ccc2c(c1)OCO2,inactive
16,O=S(=O)(c1ccccc1)N(CC1CO1)c1cc(Cl)ccc1Cl (stereo not drawn),inactive
17,COc1cccc(/C=N/n2c(-c3ccco3)nc3ccccc3c2=O)c1OC,inactive
18,COc1ccc(N=Cc2c(O)n(-c3cccc(C)n3)c(=O)c3ccccc23)c(OC)c1,inactive
19,COc1ccc2[nH]c(C)c(CCN(Cc3cccs3)C(=S)Nc3ccccc3OC)c2c1,inactive
20,Cc1c(N=C2N=C(NC(=O)c3ccc(F)cc3)c3ccccc32)c(=O)n(-c2ccccc2)n1C,inactive
21,CCc1ccc(C(CC(=O)c2ccc(Cl)cc2)C(=O)O)cc1 (stereo not drawn),inactive
22,Cn1nc(C(=O)Nc2cc(Cl)ccc2N2CCCC2)c2ccccc2c1=O,inactive
23,N=c1n(CCN2CCCC2)c2ccccc2n1CC(O)c1ccco1 (stereo not drawn),inactive
24,COc1ccc(CCn2c(=N)c(S(=O)(=O)c3ccc(C)cc3)cc3c(=O)n4ccccc4nc32)cc1,inactive
25,Cc1ccc(-c2nc3sc(C#N)c(N)n3c(=O)c2C#N)cc1,inactive
26,Cc1ccc(NC(=O)/C(C#N)=C/c2ccc(C)s2)c(C)c1,inactive
27,C=C1c2cc(C)ccc2NC(=O)N1c1ccc(C)cc1,inactive
28,O=C(/C=C/c1ccc2c(c1)OCO2)c1c(O)n(CCc2ccccc2)c(=O)[nH]c1=O,inactive
